Data from PubChem BioAssay AID1159580 (chemical genetic matrix, 2015).
Hit rate of the full screen: of about 5,500 compounds, about 2,000 (36%) were called active. Not shown: some 18% with an inconclusive outcome. Cut-off read from the data, not from the text of the source: active = normalized growth mostly below about 0.91 (no sharp cut-off); inconclusive = no clear call, values can overlap the other calls; inactive = mostly above about 0.92. This is one part of the list.

Assay: chemical genetic growth profiling, strain panel (AID 1159580);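 note: tested at 20 µM; growth read once vehicle control cultures reached saturation at 30 °C; 1 = growth at the plate median or of vehicle wells; lower values mean less growth of the strain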
Settings: growth OD

Measured: normalized growth

COc1cc2c(cc1OC)C1(O)C(=O)c3ccc(O)c(C(=O)O)c3OC1CO2 (stereo not drawn)
inactive: S. cerevisiae deletion strains, locus YKL009W, strain mrt4, active compounds read low 1.06 | S. cerevisiae deletion strains, locus YKL068W, active compounds read low 0.983 | S. cerevisiae deletion strains, locus YKL085W, strain MDH1 (second series), active compounds read low 0.975 | S. cerevisiae deletion strains, locus YKL085W, strain MDH1, active compounds read low 0.975 | S. cerevisiae deletion strains, locus YKL160W, strain elf1, active compounds read low 0.984 | S. cerevisiae deletion strains, locus YKL190W, strain CNB1, active compounds read low 0.991 | S. cerevisiae deletion strains, locus YKR001C, strain vps1, active compounds read low 1.01 | S. cerevisiae deletion strains, locus YKR026C, strain gcn3, active compounds read low 0.99 | S. cerevisiae deletion strains, locus YKR091W, strain srl3, active compounds read low 0.992 | S. cerevisiae deletion strains, locus YLL001W, strain dnm1, active compounds read low 1 | S. cerevisiae deletion strains, locus YLL026W, active compounds read low 0.993 | S. cerevisiae deletion strains, locus YLL041C, strain sdh2, active compounds read low 0.998 | S. cerevisiae deletion strains, locus YLR027C, strain aat2, active compounds read low 0.998 | S. cerevisiae deletion strains, locus YLR039C, strain RIC1, active compounds read low 1.08 | S. cerevisiae deletion strains, locus YLR058C, strain SHM2, active compounds read low 1.01 | S. cerevisiae deletion strains, locus YLR102C, strain apc9, active compounds read low 0.975 | S. cerevisiae deletion strains, locus YLR113W, strain HOG1, active compounds read low 0.982 | S. cerevisiae deletion strains, locus YLR221C, strain rsa3, active compounds read low 1.02 | S. cerevisiae deletion strains, locus YLR258W, strain gsy2, active compounds read low 0.99 | S. cerevisiae deletion strains, locus YLR262C, strain YPT6 (second series), active compounds read low 1.02 | S. cerevisiae deletion strains, locus YLR262C, strain YPT6, active compounds read low 1.08 | S. cerevisiae deletion strains, locus YLR268W, strain sec22, active compounds read low 1.02 | S. cerevisiae deletion strains, locus YLR320W, strain mms22, active compounds read low 1.01 | S. cerevisiae deletion strains, locus YLR330W, strain CHS5, active compounds read low 1 | S. cerevisiae deletion strains, locus YLR342W, strain FKS1, active compounds read low 1.02 | S. cerevisiae deletion strains, locus YLR357W, strain rsc2, active compounds read low 0.987 | S. cerevisiae deletion strains, locus YLR370C, strain arc18, active compounds read low 0.988 | S. cerevisiae deletion strains, locus YLR371W, strain rom2, active compounds read low 1 | S. cerevisiae deletion strains, locus YLR384C, strain iki3, active compounds read low 0.985 | S. cerevisiae deletion strains, locus YLR418C, strain cdc73, active compounds read low 1 | S. cerevisiae deletion strains, locus YML016C, strain PPZ1, active compounds read low 1.01 | S. cerevisiae deletion strains, locus YML032C, strain rad52, active compounds read low 1.01 | S. cerevisiae deletion strains, locus YML120C, strain ndi1, active compounds read low 1 | S. cerevisiae deletion strains, locus YML124C, strain tub3, active compounds read low 0.99 | S. cerevisiae deletion strains, locus YMR058W, strain fet3, active compounds read low 0.995 | S. cerevisiae deletion strains, locus YMR078C, strain ctf18, active compounds read low 0.992 | S. cerevisiae deletion strains, locus YMR125W, strain sto1, active compounds read low 0.983 | S. cerevisiae deletion strains, locus YMR129W, active compounds read low 0.987 | S. cerevisiae deletion strains, locus YMR205C, strain PFK2, active compounds read low 1.02 | S. cerevisiae deletion strains, locus YMR223W, strain ubp8, active compounds read low 0.98 | S. cerevisiae deletion strains, locus YMR231W, strain pep5, active compounds read low 0.994 | S. cerevisiae deletion strains, locus YMR307W, strain GAS1, active compounds read low 1.18 | S. cerevisiae deletion strains, locus YNL067W, strain RPL9B, active compounds read low 0.977 | S. cerevisiae deletion strains, locus YNL071W, strain lat1, active compounds read low 0.991 | S. cerevisiae deletion strains, locus YNL128W, strain TEP1, active compounds read low 1 | S. cerevisiae deletion strains, locus YNL153C, strain GIM3, active compounds read low 0.991 | S. cerevisiae deletion strains, locus YNL183C, strain NPR1, active compounds read low 0.94 | S. cerevisiae deletion strains, locus YNL209W, strain ssb2, active compounds read low 0.989 | S. cerevisiae deletion strains, locus YNL233W, strain BNI4, active compounds read low 0.996 | S. cerevisiae deletion strains, locus YNL248C, strain rpa49, active compounds read low 0.974 | S. cerevisiae deletion strains, locus YNL250W, strain rad50, active compounds read low 0.968 | S. cerevisiae deletion strains, locus YNL271C, strain bni1, active compounds read low 0.99 | S. cerevisiae deletion strains, locus YNL298W, strain CLA4, active compounds read low 0.985 | S. cerevisiae deletion strains, locus YNL307C, strain MCK1, active compounds read low 0.984 | S. cerevisiae deletion strains, locus YNL322C, strain KRE1 (second series), active compounds read low 1.01 | S. cerevisiae deletion strains, locus YNL322C, strain KRE1, active compounds read low 0.988 | S. cerevisiae deletion strains, locus YNR049C, strain mso1, active compounds read low 0.996 | S. cerevisiae deletion strains, locus YNR052C, strain pop2, active compounds read low 0.999 | S. cerevisiae deletion strains, locus YOL006C, strain TOP1, active compounds read low 1.38 | S. cerevisiae deletion strains, locus YOL012C, strain htz1 0.856 | S. cerevisiae deletion strains, locus YOL147C, strain pex11, active compounds read low 0.995 | S. cerevisiae deletion strains, locus YOR001W, strain rrp6, active compounds read low 1.02 | S. cerevisiae deletion strains, locus YOR061W, strain CKA2, active compounds read low 1.05 | S. cerevisiae deletion strains, locus YOR069W, strain VPS5, active compounds read low 0.989 | S. cerevisiae deletion strains, locus YOR070C, strain gyp1, active compounds read low 0.984 | S. cerevisiae deletion strains, locus YOR080W, strain dia2, active compounds read low 0.998 | S. cerevisiae deletion strains, locus YOR083W, strain WHI5, active compounds read low 0.999 | S. cerevisiae deletion strains, locus YOR106W, strain vam3, active compounds read low 0.997 | S. cerevisiae deletion strains, locus YOR136W, strain idh2, active compounds read low 1 | S. cerevisiae deletion strains, locus YOR144C, strain elg1, active compounds read low 0.994 | S. cerevisiae deletion strains, locus YOR184W, strain ser1, active compounds read low 1.07 | S. cerevisiae deletion strains, locus YOR231W, strain MKK1, active compounds read low 0.989 | S. cerevisiae deletion strains, locus YOR265W, strain rbl2, active compounds read low 1.01 | S. cerevisiae deletion strains, locus YOR270C, strain vph1, active compounds read low 1.01 | S. cerevisiae deletion strains, locus YOR290C, strain snf2, active compounds read low 0.978 | S. cerevisiae deletion strains, locus YOR316C, strain cot1, active compounds read low 0.976 | S. cerevisiae deletion strains, locus YPL051W, strain arl3, active compounds read low 0.982 | S. cerevisiae deletion strains, locus YPL078C, strain atp4, active compounds read low 0.98 | S. cerevisiae deletion strains, locus YPL106C, strain sse1, active compounds read low 0.991 | S. cerevisiae deletion strains, locus YPL240C, strain hsp82, active compounds read low 0.977 | S. cerevisiae deletion strains, locus YPL241C, strain CIN2, active compounds read low 0.983 | S. cerevisiae deletion strains, locus YPL256C, strain CLN2, active compounds read low 0.95 | S. cerevisiae deletion strains, locus YPR119W, strain clb2, active compounds read low 0.973 | S. cerevisiae deletion strains, locus YPR141C, strain kar3, active compounds read low 0.96 | S. cerevisiae deletion strains, locus YPR163C, strain tif3, active compounds read low 0.997 | S. cerevisiae deletion strains, locus YPR167C, strain met16, active compounds read low 1 | S. cerevisiae deletion strains, strain wtn01, active compounds read low 1.03 | S. cerevisiae strains, strain wild type, active compounds read low 1.04
